# Active and inactive are the calls of the source. Unless noted, no rule for the calls is given here.
# How the values were obtained:
# [1] = kinase inhibitors against Plasmodium liver-stage infection, cell-based, known kinase inhibitor set, luminescence, hepatoma host viability (AID 624392); conditions: Plasmodium liver stage in hepatoma cells, luciferase luminescence, concentration not given here; liver cell % of control: measured here: host liver cell viability; parasite % of control: stronger effect = lower value;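 also: infected cells incubated roughly two days before readout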
# [2] = modulators of glucocorticoid suppression of NF-kB, cell-based, luciferase, IL-1B stimulus, dexamethasone (AID 624486); conditions: NF-kB luciferase reporter, IL-1B + dexamethasone, luminescence; percent of negative control (+Dex): actives lie on both sides, concentration not given here; z-score: measured here: IL-1B alone, no Dex;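 as to percent of negative control (+Dex): 100% = mean signal of vehicle control wells on the plate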
# [3] = kinase inhibitors altering Pseudomonas killing of worms, whole organism (AID 651566);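 also: tested at 14 µM; sign flipped so higher z means a lower ratio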; conditions: C. elegans killed by P. aeruginosa, survival ratio
# [4] = activators of macrophage pro-inflammatory response, cell-based, murine, luminescence (AID 652131); conditions: murine macrophage pro-inflammatory reporter, stronger effect = higher value
# [5] = biological target: Cellular tumor antigen p53 (Homo sapiens) (UniProt P04637); test: kinase inhibitors altering GFP-p53 stability in HPV16-positive cells, imaging, known kinase inhibitor set, EGFP/DsRed ratio (AID 1053116); conditions: stronger effect = higher value; EGFP object count: measured here: GFP-p53 positive objects count;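 also: cells exposed to compounds for 24 h at 37 °C before reading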
# [6] = IRF3 reporter activation in THP-1 macrophages, cell-based, PMA-stimulated THP-1, luminescence (AID 1053176); conditions: PMA-differentiated THP-1, IRF3 reporter luminescence; stronger effect = higher value
# [7] = survival rescue of mitochondrial mutant cells in low glucose, primary screen, MELAS cybrids, Rieske KO mouse fibroblasts, CellTiter-Glo (AID 1508586;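 active = mean z-score across replicates of 1.96 or higher in either the MELAS or the Rieske mutant cell line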;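 also: z relative to plate mean and SD of compound and empty wells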)
# [8] = MELAS cybrid survival, CellTiter-Glo 48 h, stronger effect = higher value
# [9] = Rieske KO mouse fibroblast survival, CellTiter-Glo 72 h
# Cellular tumor antigen p53 (Homo sapiens), sequence (P04637 whole entry, looked up): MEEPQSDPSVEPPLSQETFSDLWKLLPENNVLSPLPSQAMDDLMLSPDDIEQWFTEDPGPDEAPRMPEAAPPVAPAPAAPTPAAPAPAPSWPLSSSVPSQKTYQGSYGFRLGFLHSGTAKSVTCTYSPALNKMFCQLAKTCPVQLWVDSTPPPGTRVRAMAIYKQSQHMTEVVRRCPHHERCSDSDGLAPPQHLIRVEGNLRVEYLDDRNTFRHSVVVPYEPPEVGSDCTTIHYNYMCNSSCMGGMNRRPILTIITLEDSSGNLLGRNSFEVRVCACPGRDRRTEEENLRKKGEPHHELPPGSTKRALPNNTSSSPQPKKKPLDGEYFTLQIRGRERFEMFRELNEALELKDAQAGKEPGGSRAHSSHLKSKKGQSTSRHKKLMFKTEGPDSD
SMILES,liver cell % of control [1] [%],parasite % of control [1],percent of negative control (+Dex) [2],z-score [2],z-score [3],z-score [4],EGFP object count [5],EGFP/DsRed ratio [5],fraction signal [6],"z-score [7, 8]","z-score [7, 9]"
O=C(Nc1n[nH]c2nc(-c3ccco3)ccc12)C1CC1,201,24% (inactive),104% (inactive),-0.105,-0.7 (inactive),0.373 (inactive),2,0.0203 (inactive),-0.008 (inactive),-0.235 (inactive),-0.343
CN(c1ccc(NC(=O)NCCN2CCOCC2)cc1)c1ccnc(Nc2ccc(CS(C)(=O)=O)cc2)n1,99.9,114% (inactive),94% (inactive),-0.155,0.89 (inactive),2.96 (inactive),3,0.184 (inactive),-0.0035 (inactive),-0.011 (inactive),-0.139
COc1ccccc1-c1cc(/C=C2\C(=O)Nc3ncc(Br)cc32)cc(Br)c1O,102,116% (inactive),96% (inactive),-0.115,0.69 (inactive),-0.578 (inactive),1,0.142 (inactive),0.0015 (inactive),-0.581 (inactive),-0.341
CN1CCC(C(=O)NC2NNC3NNC(c4ccccc4)CC32)CC1 (stereo not given),89.8,66% (inactive),90.5% (inactive),-0.385,-0.44 (inactive),3.5 (inactive),24,0.259 (inactive),-0.0035 (inactive),-0.114 (inactive),-0.215
NS(=O)(=O)c1cccc(-c2cc3ccncc3cc2OCc2ccccc2)c1,147,183% (inactive),95% (inactive),0.36,1.48 (inactive),-0.246 (inactive),3.5,0.215 (inactive),-0.012 (inactive),2.15 (active),0.958
C[C@@H](Oc1cc(-n2cnc3ccc(OC[C@@H](O)CO)cc32)sc1C(N)=O)c1ccccc1Cl,94.6,81.9% (inactive),90% (inactive),-0.93,0.155 (inactive),-1.41 (inactive),5,0.0656 (inactive),-0.0045 (inactive),-0.759 (inactive),0.965
Nc1nccc(-c2c(-c3ccc(F)cc3)ncn2C2CCC(O)CC2)n1 (stereo not given),93,24.7% (inactive),110% (inactive),1.26,0.765 (inactive),2.25 (inactive),2,0.124 (inactive),-0.0025 (inactive),-1.17 (inactive),-0.368
NS(=O)(=O)c1ccc(-c2ccc3c(NC(=O)C4CC4)n[nH]c3c2)cc1,109,143% (inactive),98.5% (inactive),0.755,-0.155 (inactive),0.098 (inactive),4.5,0.0343 (inactive),-0.0105 (inactive),-0.641 (inactive),-0.353
Cc1nnc(-c2cccc(-c3ccc(C(=O)NCC4CC4)cc3)c2)o1,102,99.2% (inactive),89.5% (inactive),-0.24,0.175 (inactive),-0.114 (inactive),4,0.0445 (inactive),-0.01 (inactive),0.518 (inactive),0.121
COc1ccccc1Nc1ncc(-c2ccccc2)o1,121,132% (inactive),243% (active),9.37,-1.29 (inactive),5.36 (inactive),8.5,0.173 (inactive),0.001 (inactive),0.853 (inactive),-0.618
CC(C)c1ccc2c(N=Nc3ccc(S(N)(=O)=O)cc3)c(O)[nH]c2c1,93.4,160% (inactive),94% (inactive),0.03,0.635 (inactive),-0.919 (inactive),4,0.177 (inactive),-0.0065 (inactive),-0.58 (inactive),-0.254
Cc1cc(O)cc(C)c1/C=C/c1cncc(C(=O)OC(C)(C)C)c1,60.8,116% (inactive),100% (inactive),0.33,0.75 (inactive),-0.067 (inactive),34.5,0.559 (inactive),0.0035 (inactive),0.119 (inactive),-0.153
COc1cc2ncn(-c3cc(OCc4cccs4)c(C(N)=O)s3)c2cc1OC,107,69% (inactive),111% (inactive),0.28,-0.19 (inactive),-0.264 (inactive),3.5,0.163 (inactive),-0.0075 (inactive),-0.262 (inactive),-0.175
NS(=O)(=O)c1cccc(-c2ccc3c(NC(=O)C4CC4)n[nH]c3c2)c1,97.5,241% (inactive),90.5% (inactive),0.225,-0.22 (inactive),-0.069 (inactive),4,0.0329 (inactive),-0.0015 (inactive),-0.0262 (inactive),-0.475
NC(=O)c1sc(-n2cnc3ccc(C(F)(F)F)cc32)cc1OCc1ccccc1Br,104,160% (inactive),98.5% (inactive),0.57,-0.455 (inactive),-0.965 (inactive),4,0.119 (inactive),0.007 (inactive),-0.166 (inactive),-0.246
